Read-out in assay [1]: Monocyte Chemoattractant Protein-1 (MCP1), CCL2 (gene 6347)
As to the kind of experiment: BSK_IMphg_MCP1: BioMAP Diversity Plus: IMphg Assay for Monocyte Chemoattractant Protein-1 (MCP1) Biomarker Activity (AID 2284253). To be noted: primary human endothelial cells with macrophages. The essentials:
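ELISA readout of MCP-1 at 24 hours in IMphg co-cultures of venular endothelial cells and macrophages, normalised to DMSO; parallel cultures stained with sulforhodamine B for overt cytotoxicity.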

Read-out in assay [2]: Interleukin-8 (IL8), CXCL8 (gene 3576)
The experiment in a line: BSK_KF3CT_IL8: BioMAP Diversity Plus: KF3CT Assay for Interleukin-8 (IL8) Biomarker Activity (AID 2284254). Conditions: primary human keratinocytes with fibroblasts. The procedure, abridged:
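Human primary keratinocyte plus foreskin fibroblast co-culture dosed with test chemicals; IL-8 measured by ELISA 24 h after dosing. Activity fitted in the positive direction relative to DMSO negative control.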

Read-out in assay [3]: Macrophage Inflammatory Protein-1 Alpha (MIP1a), CCL3 (gene 6348)
As to the kind of experiment: BSK_IMphg_MIP1a: BioMAP Diversity Plus: IMphg Assay for Macrophage Inflammatory Protein-1 Alpha (MIP1a) Biomarker Activity (AID 2284255). To be noted: primary human endothelial cells with macrophages. The essentials: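 MIP-1a protein levels were quantified by ELISA after 24 h treatment of human endothelial cell–macrophage co-cultures, compared with DMSO. Parallel cultures were fixed with TCA and stained with 0.1% SRB to gauge overt cytotoxicity.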

Read-out in assay [4]: CD69, CD69 (gene 969)
The experiment in a line: BSK_IMphg_CD69: BioMAP Diversity Plus: IMphg Assay for CD69 Biomarker Activity (AID 2284257). To be noted: primary human endothelial cells with macrophages. The procedure, abridged: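 Readout is ELISA for CD69 in primary human venular endothelial cell/macrophage co-culture, taken at 24 h post-dosing. SRB staining of parallel cultures gauged overt cytotoxicity; signal increase versus DMSO defined activity.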

Read-out in assay [5]: Eotaxin 3, CCL26 (gene 10344)
The experiment in a line: BSK_BF4T_Eotaxin3: BioMAP Diversity Plus: BF4T Assay for Eotaxin 3 Biomarker Activity (AID 2284258). Conditions: primary human bronchial epithelial cells with fibroblasts. The essentials:
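ELISA measurement of Eotaxin-3 after 24 h chemical exposure in a bronchial epithelial/dermal fibroblast co-culture, with DMSO as baseline. Parallel SRB staining (0.1% SRB after 10% TCA fixation, 560 nm) flagged overt cytotoxicity.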

Read-out in assay [6]: Monocyte Chemoattractant Protein-1 (MCP1), CCL2 (gene 6347)
As to the kind of experiment: BSK_BF4T_MCP1: BioMAP Diversity Plus: BF4T Assay for Monocyte Chemoattractant Protein-1 (MCP1) Biomarker Activity (AID 2284259). To be noted: primary human bronchial epithelial cells with fibroblasts. The essentials: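 MCP-1 ELISA readout taken 24 h after dosing in the BF4T system (bronchial epithelial cells plus dermal fibroblasts). Parallel SRB total-protein staining flagged cytotoxicity; DMSO served as baseline, positive fitting direction.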

Read-out in assay [7]: Intercellular Adhesion Molecule 1 (ICAM1), ICAM1 (gene 3383)
The experiment in a line: BSK_BF4T_ICAM1: BioMAP Diversity Plus: BF4T Assay for Intercellular Adhesion Molecule 1 (ICAM1) Biomarker Activity (AID 2284260). Conditions: primary human bronchial epithelial cells with fibroblasts. The essentials:
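ICAM-1 levels measured by ELISA after 24 h chemical treatment of bronchial epithelial cell/dermal fibroblast co-cultures, read against DMSO baseline. Overt cytotoxicity checked in parallel cultures by sulforhodamine B staining.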

Read-out in assay [8]: Interleukin-8 (IL8), CXCL8 (gene 3576)
The experiment in a line: BSK_MyoF_IL8: BioMAP Diversity Plus: MyoF Assay for Interleukin-8 (IL8) Biomarker Activity (AID 2284261). To be noted: primary human lung fibroblasts. The essentials:
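ELISA read-out of IL-8 from primary human lung fibroblasts, 24 h post-dose; positive-direction curve fitting relative to DMSO vehicle baseline.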

Read-out in assay [9]: CD90, THY1 (gene 7070)
As to the kind of experiment: BSK_BF4T_CD90: BioMAP Diversity Plus: BF4T Assay for CD90 Biomarker Activity (AID 2284262). To be noted: primary human bronchial epithelial cells with fibroblasts. The procedure, abridged:
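CD90 levels by ELISA after 24 h treatment of human bronchial epithelial cell/dermal fibroblast cultures, analysed versus DMSO. Overt cytotoxicity checked in parallel cultures by sulforhodamine B staining.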

Read-out in assay [10]: Interleukin-8 (IL8), CXCL8 (gene 3576)
The experiment in a line: BSK_BF4T_IL8: BioMAP Diversity Plus: BF4T Assay for Interleukin-8 (IL8) Biomarker Activity (AID 2284263). To be noted: primary human bronchial epithelial cells with fibroblasts. The procedure, abridged: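 Human bronchial epithelial cells with dermal fibroblasts co-culture; IL-8 measured by ELISA 24 hours after dosing, fitted vs DMSO. Cytotoxicity tracked in parallel cultures by SRB total-protein staining.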

Read-out in assay [11]: Interleukin-1 alpha (IL1a), IL1A (gene 3552)
The experiment in a line: BSK_BF4T_IL1a: BioMAP Diversity Plus: BF4T Assay for Interleukin-1 alpha (IL1a) Biomarker Activity (AID 2284264). Conditions: primary human bronchial epithelial cells with fibroblasts. The procedure, abridged: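 ELISA read-out of IL-1α from bronchial epithelial cell/dermal fibroblast co-cultures 24 h after compound addition. Increases scored against DMSO negative control. Cytotoxicity monitored by sulforhodamine B staining of parallel cultures.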

Read-out in assay [12]: KRT18 (gene 3875)
The experiment in a line: BSK_BF4T_Keratin818: BioMAP Diversity Plus: BF4T Assay for Keratin 818 Biomarker Activity (AID 2284266). To be noted: primary human bronchial epithelial cells with fibroblasts. The procedure, abridged: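 Keratin 8/18 levels quantified by ELISA after 24 h chemical treatment of bronchial epithelial cell/dermal fibroblast co-cultures, fitted in positive direction relative to DMSO. Parallel SRB staining tracks overt cytotoxicity.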

Assay [13] in a line: BSK_MyoF_SRB: Viability Assessment in the BioMAP Diversity Plus: MyoF Assay (AID 2284267).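 Also: total protein by SRB absorbance in parallel cultures as cytotoxicity measure.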 Conditions: primary human lung fibroblasts. The essentials: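 Confluent human lung fibroblasts were exposed to test chemicals for 24 h. Parallel wells were then fixed in 10% TCA, stained with 0.1% sulforhodamine B and measured at 560 nm. DMSO served as baseline for curve fitting.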
Read-out in assay [14]: Matrix Metallopeptidase 1 (MMP1), MMP1 (gene 4312)
As to the kind of experiment: BSK_MyoF_MMP1: BioMAP Diversity Plus: MyoF Assay for Matrix Metallopeptidase 1 (MMP1) Biomarker Activity (AID 2284268). Conditions: primary human lung fibroblasts. The essentials:
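ELISA readout of MMP1 in primary human lung fibroblast cultures, 24 h post-dosing. Gain of signal versus DMSO vehicle control defines activity. Parallel SRB staining (0.1% after 10% TCA fixation, 560 nm) flags overt cytotoxicity.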

Read-out in assay [15]: TIMP metallopeptidase inhibitor 1 (TIMP1), TIMP1 (gene 7076)
The experiment in a line: BSK_MyoF_TIMP1: BioMAP Diversity Plus: MyoF Assay for TIMP metallopeptidase inhibitor 1 (TIMP1) Biomarker Activity (AID 2284269). To be noted: primary human lung fibroblasts. The procedure, abridged: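 Fibroblasts from human lung are dosed with chemical, cultured 24 h, and assayed for TIMP-1 by ELISA. Increases over the DMSO baseline are scored, with SRB total-protein staining run in parallel for cytotoxicity.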

Read-out in assay [16]: Matrix Metallopeptidase 1 (MMP1), MMP1 (gene 4312)
As to the kind of experiment: BSK_BF4T_MMP1: BioMAP Diversity Plus: BF4T Assay for Matrix Metallopeptidase 1 (MMP1) Biomarker Activity (AID 2284270). Conditions: primary human bronchial epithelial cells with fibroblasts. The procedure, abridged:
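MMP-1 quantified by ELISA in primary human bronchial epithelial/dermal fibroblast co-cultures, 24 hours post-dosing, with DMSO as baseline; parallel sulforhodamine B staining (560 nm) tracks overt cytotoxicity.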

Read-out in assay [17]: Matrix Metallopeptidase 3 (MMP3), MMP3 (gene 4314)
The experiment in a line: BSK_BF4T_MMP3: BioMAP Diversity Plus: BF4T Assay for Matrix Metallopeptidase 3 (MMP3) Biomarker Activity (AID 2284271). To be noted: primary human bronchial epithelial cells with fibroblasts. The procedure, abridged: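 MMP-3 level read by ELISA after 24 h chemical exposure of bronchial epithelial cell/dermal fibroblast co-cultures, fitted upward relative to DMSO. Parallel cultures stained with 0.1% SRB after TCA fixation gauge overt cytotoxicity.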

Read-out in assay [18]: Tissue plasminogen activator (tPA), PLAT (gene 5327)
The experiment in a line: BSK_BF4T_tPA: BioMAP Diversity Plus: BF4T Assay for Tissue plasminogen activator (tPA) Biomarker Activity (AID 2284272). Conditions: primary human bronchial epithelial cells with fibroblasts. The procedure, abridged:
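tPA level quantified by ELISA at 24 h post-treatment in bronchial epithelial/dermal fibroblast co-cultures, gain of signal scored against DMSO baseline. Parallel cultures stained with 0.1% SRB (560 nm) to flag overt cytotoxicity.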

Read-out in assay [19]: Plasminogen Activator Inhibitor-1 (PAI1), SERPINE1 (gene 5054)
The experiment in a line: BSK_BF4T_PAI1: BioMAP Diversity Plus: BF4T Assay for Plasminogen Activator Inhibitor-1 (PAI1) Biomarker Activity (AID 2284273). To be noted: primary human bronchial epithelial cells with fibroblasts. The procedure, abridged:
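PAI-1 levels quantified by ELISA 24 h post-dosing in bronchial epithelial cell plus dermal fibroblast cultures. Signal gain referenced to DMSO baseline. Sulforhodamine B total-protein staining of parallel wells checked cytotoxicity.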

Assay [20] in a line: BSK_BF4T_SRB: Viability Assessment in the BioMAP Diversity Plus: BF4T Assay (AID 2284274). Conditions: primary human bronchial epithelial cells with fibroblasts. The procedure, abridged:
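Cytotoxicity measured as total protein: cells fixed with 10% TCA, stained with 0.1% SRB, read at 560 nm. Bronchial epithelial/dermal fibroblast co-culture, 24 h after dosing, with positive-direction fitting relative to DMSO.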

By AC50 is commonly meant the midpoint of the concentration-response curve, whichever way the signal moves.

A structure can be active in one record and inactive in another. Calls of active or inactive are those of the source. The calls were made as follows: active = hit-call score of the fitted dose curve at least 0.9, where 1 is the maximum; inactive = score below 0.9.

For `O=S(=O)(O)C(F)(F)C(F)(F)OC(F)(F)C(F)(F)F`, the result in assay [1], in assay [2], in [3], in assay [4], in assay [5] and in assay [6] was inactive. Moreover, the outcome in assay [7], in assay [8], in assay [9], in [10], in assay [11] and in assay [12] was inactive. For the same compound, the result in assay [13], in [14], in [15], in assay [16], in [17] and in assay [18] was inactive. Further, the result in assay [19] and in [20] was inactive. Further, the AC50 in assay [17] is 36.9 µM (active).

Turning to `C=C(F)C(=O)OC(C(F)(F)F)C(F)(F)F`, the result in assay [1], in assay [2], in assay [3], in assay [4], in assay [5] and in [6] was inactive. The result in assay [7], in assay [8], in [9], in [10], in assay [11] and in [12] was inactive. The outcome in assay [13], in assay [14], in assay [15], in assay [16], in [17] and in assay [18] was inactive. The result in assay [19] and in [20] was inactive. The half-maximal activity concentration (AC50) in assay [6] is 47.3 µM (active).

For the compound `O=C1OC2(c3ccc(O)cc3Oc3cc(O)ccc32)c2ccccc21`, the result in [8], in assay [13], in assay [14] and in assay [15] was inactive.

For `C=C(C)C(=O)OCCC(F)(F)C(F)(F)C(F)(F)C(F)(F)C(F)(F)C(F)(F)C(F)(F)C(F)(F)F`, the result in [1], in assay [2], in assay [3], in assay [4], in assay [5] and in assay [6] was inactive. Further, the outcome in [7], in assay [8], in assay [9], in assay [10], in assay [11] and in [12] was inactive. Also, the outcome in assay [13], in assay [14], in assay [15], in assay [16], in assay [17] and in [18] was inactive. For the same compound, the outcome in assay [19] and in assay [20] was inactive.

Values taken from PubChem BioAssay (EPA / NIEHS).
